Screening results as filed in PubChem.
CHX counter: counter-screen for Shiga toxin inhibitors: cycloheximide protein synthesis inhibition. cell reporter, cycloheximide protein synthesis inhibition counterscreen. max response, %. 300,000 tested, 12% active. AID 2314; in the data active = max response mostly above about 13%, no sharp cut-off; inactive = mostly below about 14%; also: read at 38.3 µM for the half of the compounds with a filed dose; 0% is about no effect
LmPK inhibitor: inhibitors of Leishmania mexicana pyruvate kinase | Potency, µM (series often up to 57.5 µM), for the others: top-dose activity change, negative = inhibition, actives largely listed as inhibitors | 290,000 tested, 0.37% active | purified LmPK, Kinase-Glo ATP luminescence, 1 h | Q27686; also: potency is read from the fitted curve at half-maximal effect; % is scaled to controls: 0 for no effect and ±100 for the full control effect
Target sequence (Q27686 whole entry, looked up): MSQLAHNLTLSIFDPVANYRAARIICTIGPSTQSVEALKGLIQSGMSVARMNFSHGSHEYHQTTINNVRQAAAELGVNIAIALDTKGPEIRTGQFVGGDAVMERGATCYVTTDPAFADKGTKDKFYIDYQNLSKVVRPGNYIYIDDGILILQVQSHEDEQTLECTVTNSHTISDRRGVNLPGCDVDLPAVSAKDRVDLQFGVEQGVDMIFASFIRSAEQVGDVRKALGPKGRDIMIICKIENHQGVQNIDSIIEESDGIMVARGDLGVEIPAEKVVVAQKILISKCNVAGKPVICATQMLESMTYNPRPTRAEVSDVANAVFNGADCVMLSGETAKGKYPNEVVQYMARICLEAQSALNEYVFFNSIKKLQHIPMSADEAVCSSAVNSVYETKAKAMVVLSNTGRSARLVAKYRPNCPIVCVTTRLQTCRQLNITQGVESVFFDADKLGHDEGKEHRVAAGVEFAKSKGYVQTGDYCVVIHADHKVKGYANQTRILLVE
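0.1 nM LmPK, 0.5 mM PEP, 0.1 mM ADP; 50 mM imidazole pH 7.2, 7 mM MgCl2, 50 mM KCl; 1 h RT. Kinase-Glo luminescence readout, normalized to no-enzyme (full inhibition) and uninhibited wells.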
Pf growth 96h: P. falciparum growth inhibition at 96 hours; 320,000 tested, 6.9% active; P. falciparum luciferase reporter growth, 96 h; AID 504834; Potency, µM (highest dose often 28.7 µM), for the others: top-dose activity change, negative = inhibition, hits mostly inhibitors; also: potency is read from the fitted curve at half-maximal effect; % is scaled to controls: 0 for no effect and ±100 for the full control effect
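Parasite growth measured via integrated firefly luciferase reporter in P. falciparum. Infected erythrocytes at 2% hematocrit, 0.05% parasitemia final were treated 96 hours at 37 C under 5% CO2, and luminescence was read.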
Pf growth 48h: inhibits P. falciparum growth in the first generation, 48 h; P. falciparum luciferase growth in erythrocytes, 48 h; Potency, µM (top dose mostly 28.7 µM), for the others: at the highest dose activity change, negative = inhibition, hits mostly inhibitors; 310,000 tested, 5.9% active; also: potency is read from the fitted curve at half-maximal effect; % is scaled to controls: 0 for no effect and ±100 for the full control effect
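First compound was added to culture medium, then infected red cells at 0.1% parasitemia and 2% hematocrit (final). After incubation at 37 C under 5% CO2, luciferase detection reagent was dispensed and light output recorded.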
Shiga inhibitor: blocks Shiga toxin action in Vero cells; Vero cells, Shiga toxin protein synthesis inhibition reporter; inhibition, % at 38.7 µM; 290,000 tested, 9.2% active; AID 2315; in the data active = inhibition mostly above about 28%, no sharp cut-off; inactive = mostly below about 43%; also: 0% is about no effect
Starred values were filed as active, the others as inactive; i = inactive; u = inconclusive; x = not tested or not shown; [ ] = dose if it differs, or a comment. A selection: hits, their analogues and other compounds. The true share with any hit is near 22%. Unless noted, calls follow the shape of the dose curve; as a rule, active = well fitted inhibition curve with a large enough effect; inconclusive = small, poorly fitted or top-dose-only effect, or another doubt; inactive = no such curve, though single readings can be large or run the other way.

SMILES	CHX counter	LmPK inhibitor	Pf growth 96h	Pf growth 48h	Shiga inhibitor
O=C(COC(=O)COc1ccc(Cl)cc1Br)NC1CCCCCC1	x	x	-14%	-5%	x
CCOc1cccc2sc(N(CCCN(C)C)C(=O)c3ccc(S(=O)(=O)N(C)CC4CCCO4)cc3)nc12 (configuration not stated)	-3	-14%	u	-13%	-12
Cc1nnsc1C(=O)Nc1ccc(S(=O)(=O)N2CCCC(C)C2)cc1 (configuration not stated)	7	-3%	u	-17%	32
Cc1ccc(C)c(OCCC(=O)OCC(=O)NC(=O)NC2CCCC2)c1	x	x	21%	3%	x
CCCN1/C(=C2/SC(=S)N(CC)C2=O)C=Cc2ccccc21	-5	u	u	x	5
CC1(C)Oc2ccc(C#N)cc2[C@H](N2CCCC2=O)[C@H]1O	x	x	9%	-9%	x
Cc1ccc(C(=O)N2CCN3C(=O)c4ccccc4C23c2ccc(Cl)cc2)cc1 (configuration not stated)	-2	4%	6.6µM*	x	-20
O=C(Nc1ccon1)c1cccc(S(=O)(=O)N2CCCCC2)c1	7	-4%	u	52%	-12
COc1ccc(-n2nc(C(=O)c3cccs3)cc(-c3nc4ccccc4[nH]3)c2=N)cc1	1	4%	u	3.3µM*	-3
C/C(=N\Nc1ccccc1[N+](=O)[O-])c1ccc(N2CCOCC2)cc1	21*	-3%	141%	i	86*
C(=N\Nc1ccccn1)/c1c[nH]c2ccccc12	30*	-1%	1%	95%	89*
Cc1ccc(C)c(N2CCN(C(=O)CCS(=O)(=O)c3ccc4c(c3)NC(=O)C(C)S4)CC2)c1 (configuration not stated)	-4	-1%	0%	u	-9
CCOC(=O)C1=C(N)OC2=C(C(=O)CC(C)(C)C2)C1c1ccc(C)s1 (configuration not stated)	26*	1%	0%	-8%	89*
CCOC(=O)N1CCN(C(=O)c2cccc(N3C(=O)NC4CC3(C)Oc3ccccc34)c2)CC1 (configuration not stated)	-2	-7%	1.9µM*	-15%	-10
COc1ccc(S(=O)(=O)N2CCC(C(=O)NCCC(=O)NCc3ccccc3OC)CC2)cc1	-1	4%	u	12%	11
COc1cccc(C(=O)OCn2nnc3ccccc3c2=O)c1OC	-3	2%	3%	6%	-4
O=C(CSc1nc(C2CC2)nc2c1cnn2-c1ccccc1)Nc1c[nH]c(=O)[nH]c1=O	12	0%	7%	33%	-6
O=C(C(=O)N1CCCc2ccccc21)N1CCCc2ccccc21	1	2%	u	2%	-10
Cc1cccc(/C=N/NC(=O)c2ccc(NC(=O)c3cccc(Cl)c3)cc2)n1	1	1%	71%	u	-3
COc1ccc(OC)c(NC(=O)CSc2nn3c(=O)c(C)nnc3s2)c1	-3	-11%	89%	42%	-2
Cc1ccc(S(=O)(=O)N2CCN=C2SC(C)c2ccccc2)cc1 (configuration not stated)	8	-5%	u	-4%	-5
O=C(CCCC(=O)N1CCN(c2ccccc2F)CC1)c1ccccc1	36*	-3%	u	86%	59*
Cc1ccc(CSc2nnc(SCC(=O)N/N=C/c3c[nH]c4ccccc34)s2)cc1	19*	6%	111%	246%	42
COC(=O)C(Cc1ccccc1)NC(=O)CC(C)CC(=O)Nc1ccc(C)cc1 (configuration not stated)	2	4%	u	-13%	-10
CCc1ccc(-n2c(C)cc(/C=N/NC(=O)OC)c2C)cc1	8	1%	4%	u	26
SMILES	CHX counter	LmPK inhibitor	Pf growth 96h	Pf growth 48h	Shiga inhibitor
COc1ccc(S(=O)(=O)N2CCOCC2)cc1NC(=O)COC(=O)c1oc2ccccc2c1C	x	x	-8%	-12%	x
CC(=O)c1c(N2CCN(c3ccccn3)CC2)nc(=S)n(-c2ccccc2)c1C	5	-3%	-2%	u	-3
CCNC(=S)N/N=C/c1cccc(/C=N/NC(=S)NCC)c1	6	1%	0%	19%	18
CCCn1c(N)c(C(=S)NC(=O)C2CC2)c(=O)n(C)c1=O	-2	-3%	7%	-1%	-10
Cc1ccccc1CN1CCN(C(=O)c2cccc3ccccc23)CC1	-2	6%	0%	12µM*	-17
O=C(CN1C(=O)CCC1=O)Nc1nc(-c2ccc3ccccc3c2)cs1	40*	1%	84%	133%	96*
CCOc1ccc(S(=O)(=O)c2cn(C)c3cc(OC)c(OC)cc3c2=O)cc1	-6	3%	-12%	-13%	-3
O=C1OCC2=C1C(c1ccc(F)cc1)CC(=O)N2c1ccccc1 (configuration not stated)	4	-9%	37%	41%	1
C=CCOc1ccc(C2C(C#N)=C(N)N(Nc3ccccc3)C3=C2C(=O)CC(C)(C)C3)cc1OC (configuration not stated)	5	3%	8.3µM*	8.3µM*	4
N/C(=N\OC(=O)c1ccc(Cl)cc1)c1cccnc1	42*	u	x	56%	175*
O=C(CCCn1c(SCC(=O)NCC2CCCO2)nc2ccccc2c1=O)NCc1ccccc1 (configuration not stated)	-3	0%	9.3µM*	x	1
Cn1c(=O)c2c(nc3n2CC(COc2ccccc2)O3)n(C)c1=O (configuration not stated)	-2	5%	9.3µM*	0%	23
O=C1CCc2cc(S(=O)(=O)Nc3ccccc3F)cc3c2N1CCC3	x	x	53%	2%	x
CC1Cc2cc(/C(O)=C3/C(=O)C(=O)N(CCN4CCOCC4)C3c3ccc(N(C)C)cc3)ccc2O1 (configuration not stated)	-2	0%	12%	21%	-4
NC(=O)c1ccccc1NC(=O)c1ccoc1	8	-13%	46%	30%	1
Cc1cc(N2CCN(S(=O)(=O)c3ccc(Cl)c(Cl)c3)CC2)c2ccccc2n1	0	-9%	1%	12µM*	5
COc1ccc(C(C(=O)NCC2CCCO2)N(Cc2cccs2)C(=O)c2snc(C(N)=O)c2N)cc1OC (configuration not stated)	-6	-1%	u	u	-5
O=C1CCCc2cc3c(cc21)CC1(C3)Cc2cc3c(cc2C1)C(=O)CCC3	-2	2%	u	5.2µM*	8
COc1ccc(CCNC(=O)Cn2nnc(C(=O)Nc3cccc(C)c3C)c2N)cc1OC	9	4%	1.9µM*	-5%	-1
CCOC(=O)[C@@H]1[C@H]2COc3ccc(Br)cc3[C@@H]2N2C(=O)N(c3ccc(OC)cc3)C(=O)[C@]12C	-4	1%	3.3µM*	-2%	-6
O=C(COC(=O)c1ccco1)c1ccc(Cl)cc1	29*	1%	-6%	11%	104*
Cc1nc(NC(=O)/C=C/c2ccccc2)sc1C(=O)N(C)C	40*	2%	43%	137%	80*
Clc1ccc(OCCCc2nc(-c3ccncc3)no2)c(Cl)c1	16	0%	24%	44%	16
Cc1ccc(C(=O)Nc2ccc([N+](=O)[O-])cn2)o1	45*	-20%	159%	110%	122*
Cc1ccc2[nH]cc(CCNC(=O)c3ccco3)c2c1	6	-1%	13%	9%	28
